Laboratory results from PubChem BioAssay (NCATS).
*1 amine or outer side, *2 acyl side, *3 side chain or, on linkers, in order; H or OH if unused. Where a SMILES comes first, the peptide text is derived from it. Bridges are numbered along the chain shown (N, C = ends). Roman numbers before positions name the chains, in order. [ ]: non-standard residue; d: D form. ξ: configuration not given here. Actinocin(9to1) = Cc1c2oc3c(C)ccc(C(=O)[*:1])c3nc-2c(C(=O)[*:2])c(N)c1=O; ξNMeV = CNC(C(=O)O)C(C)C; ξV = CC(C)C(N)C(=O)O; Sar = CNCC(=O)O

Test: Cell Proliferation Assay against the TMD8 Cell Line (AID 651645);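 further: cells exposed to compound for 48 h before reading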
Conditions: TMD8 DLBCL cell line proliferation/viability; at 46.1 µM (top of the series) unless noted
Text: One class of targeted therapeutics showing early clinical success in killing of ABC DLBCL lines are small molecule inhibitors of the Bruton tyrosine kinase (BTK) 11.
Prior to any combination assays, using an NCATS developed oncology compound library called the Mechanism of Interrogation Plate (MIPE), two well studied ABC DLBCL lines (TMD8 and HBL1) were screened using a cell viability assay (CellTiterGlo) and a 12-point titration series for each single agent. These initial experiments offered insight into the concentration range that offered the best coverage of activity and non-activity to assure relevant data is generated. In addition to the viability signature associated with this library, we examined the apoptotic response of each agent versus the TMD8 line as judged by caspase 3/7 activation. Activity was assayed at both 8 and 16 hour time-points to gain an appreciation of which agents induced an apoptotic response in a reasonable timeframe from a therapeutic exposure perspective. MIPE was also assayed for single agent viability in a human mesenchymal stem cell (hMSC) line as a surrogate of each library member's potential therapeutic index.
A total of 500 log growing TMD8 cells are seeded per well in 5 uL of a RPMI with glutamine (or Glutamax), without phenol red plus 5% FBS and 1X Pen/Strep into 1536 -solid white high base tissue culture treated Greiner One Bio Plates (789173-F) using a multidrop combi dispenser and a small sterile cassette. Compounds and controls totaling 23nL per well (negative control DMSO and positive control 9.2 uM Bortezomib-final) are immediately added to the plates using a 1536 head pin tool from Kalypsys. The plates are then covered with stainless steel gasket lids from Kalypsys and incubated for 48 hours at 37C under 95% relative humidity with 5% CO2. After 48 hours, the plates are removed and allowed to reach room temperature before 3 uL of Cell Titer Glo reagent (Promega) is added using an Aurora Flying Reagent Dispenser Bioraptor. The plates are then spun at 1000 rpms to remove bubbles and incubated for 15 minutes at room temperature before read on a ViewLux using a luminescent filter with a 10 second exposure. The relative luciferase units are used to calculated percent activity using DMSO as 100% and Bortezomib as 0%.

Compound CCC1(Cc2ccc(N)cc2)CCC(=O)NC1=O (stereo not given) has a viability (% of control) of 97.8% [at 92.2 µM].

Going from Cc1c2oc3c(C)ccc(C(=O)N[C@@H]4C(=O)NC(C(C)C)C(=O)N5CCC[C@H]5C(=O)N(C)CC(=O)N(C)C(C(C)C)C(=O)O[C@@H]4C)c3nc-2c(C(=O)N[C@@H]2C(=O)NC(C(C)C)C(=O)N3CCC[C@H]3C(=O)N(C)CC(=O)N(C)C(C(C)C)C(=O)O[C@@H]2C)c(N)c1=O (stereo not given in full) (I: T[ξV]P[Sar][ξNMeV] / II: T[ξV]P[Sar][ξNMeV]; ester I:1-I:C, II:1-II:C; linker I:N-II:N via Actinocin(9to1)) to CC[C@@H](C(=O)O)C1CC[C@H](C)C([C@@H](C)[C@H](O)[C@H](C)C(=O)[C@H](CC)C2O[C@]3(C=C[C@@H](O)[C@]4(CC[C@@](C)(C5CC[C@](O)(CC)[C@H](C)O5)O4)O3)[C@H](C)C[C@@H]2C)O1 (stereo not given in full), the viability (% of control) falls from 3.49% to 2.54%.

First: Cc1nnc(C(C)C)n1C1CC2CCC(C1)N2CC[C@H](NC(=O)C1CCC(F)(F)CC1)c1ccccc1 (stereo not given in full)
Second: CC(NC(=O)Cc1cc(F)cc(F)c1)C(=O)NC(C(=O)OC(C)(C)C)c1ccccc1 (stereo not given)
The viability (% of control) of the first is lower: 86.2% for the first, 90.6% for the second.

First: CCOc1cc2ncc(C#N)c(Nc3ccc(OCc4ccccn4)c(Cl)c3)c2cc1NC(=O)/C=C/CN(C)C
Second: CNC1CCN(C(Cc2cccc(-c3ccncc3)c2)C(=O)c2sc3c(F)ccc(F)c3c2Cl)CC1 (stereo not given)
The viability (% of control) of the first is lower: -0.655% for the first, 0.928% for the second.

Going from CCC1(O)CC2CN(CCc3c([nH]c4ccccc34)[C@@](C(=O)OC)(c3cc4c(cc3OC)N(C=O)[C@H]3[C@](O)(C(=O)OC)[C@H](OC(C)=O)[C@]5(CC)C=CCN6CC[C@]43[C@@H]65)C2)C1 (stereo not given in full) to COC(=O)C1=C(C)NC(C)=C(C(=O)OCCCN2CCC(c3ccccc3)(c3ccccc3)CC2)[C@H]1c1cccc([N+](=O)[O-])c1, the viability (% of control) rises from -0.162% to 2.99%.

First: NC(=O)Nc1cc(-c2ccc(CN3CCOCC3)c(F)c2)sc1C(=O)N[C@H]1CCCNC1
Second: O=c1cc(C2=CC=CC3Sc4ccccc4SC23)oc(N2CCOCC2)c1 (stereo not given)
The viability (% of control) of the first is lower: 1.45% for the first, 10.5% for the second.

First: CN(NC(=O)CC(=O)NN(C)C(=S)c1ccccc1)C(=S)c1ccccc1
Second: O=C(O)CC/C=C\CC[C@H]1[C@@H](N2CCCCC2)[C@@H](O)C[C@@H]1OCc1ccc(-c2ccccc2)cc1
The viability (% of control) of the first is lower: 81.1% for the first, 104% for the second.

C[C@@H]1CCN(C(=O)CC#N)C[C@@H]1N(C)c1ncnc2[nH]ccc12 gave a viability (% of control) of 76.9%.

In the case of CCCCCCCCCCCCCCCCCCOP(=O)([O-])OC1CC[N+](C)(C)CC1, the viability (% of control) is reported as 102% [at 29.8 µM].
